# In all, about 33,000 sequences were measured (“E-score (-0.5 to 0.5)”: median about -0.056, highest 2% from about 0.38 on). The sample holds the highest values, similar sequences and a random draw of the others, so the mix is not that of the screen.
# Target: Stb4 (UniProt P50104)
# Assay: PBM E-score (8-mer binding enrichment) (E-score (-0.5 to 0.5)); higher = stronger / more preferred TF binding
# Conditions: protein concentration: 200 nM; construct: GST-DNA-binding domain
# In short: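 The E-score, a modified Wilcoxon-Mann-Whitney statistic, was computed by the Universal PBM Analysis Suite for every ungapped eight-base word pooled with its reverse complement. Scans behind it were normalised with masliner after bound GST-tagged yeast transcription factors were detected with fluorescent anti-GST. The proteins, at about 100-200 nM, had been applied to universal all-10-mer Agilent arrays made double-stranded by primer extension.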
# Sequence of UniProt P50104 (P50104 whole entry): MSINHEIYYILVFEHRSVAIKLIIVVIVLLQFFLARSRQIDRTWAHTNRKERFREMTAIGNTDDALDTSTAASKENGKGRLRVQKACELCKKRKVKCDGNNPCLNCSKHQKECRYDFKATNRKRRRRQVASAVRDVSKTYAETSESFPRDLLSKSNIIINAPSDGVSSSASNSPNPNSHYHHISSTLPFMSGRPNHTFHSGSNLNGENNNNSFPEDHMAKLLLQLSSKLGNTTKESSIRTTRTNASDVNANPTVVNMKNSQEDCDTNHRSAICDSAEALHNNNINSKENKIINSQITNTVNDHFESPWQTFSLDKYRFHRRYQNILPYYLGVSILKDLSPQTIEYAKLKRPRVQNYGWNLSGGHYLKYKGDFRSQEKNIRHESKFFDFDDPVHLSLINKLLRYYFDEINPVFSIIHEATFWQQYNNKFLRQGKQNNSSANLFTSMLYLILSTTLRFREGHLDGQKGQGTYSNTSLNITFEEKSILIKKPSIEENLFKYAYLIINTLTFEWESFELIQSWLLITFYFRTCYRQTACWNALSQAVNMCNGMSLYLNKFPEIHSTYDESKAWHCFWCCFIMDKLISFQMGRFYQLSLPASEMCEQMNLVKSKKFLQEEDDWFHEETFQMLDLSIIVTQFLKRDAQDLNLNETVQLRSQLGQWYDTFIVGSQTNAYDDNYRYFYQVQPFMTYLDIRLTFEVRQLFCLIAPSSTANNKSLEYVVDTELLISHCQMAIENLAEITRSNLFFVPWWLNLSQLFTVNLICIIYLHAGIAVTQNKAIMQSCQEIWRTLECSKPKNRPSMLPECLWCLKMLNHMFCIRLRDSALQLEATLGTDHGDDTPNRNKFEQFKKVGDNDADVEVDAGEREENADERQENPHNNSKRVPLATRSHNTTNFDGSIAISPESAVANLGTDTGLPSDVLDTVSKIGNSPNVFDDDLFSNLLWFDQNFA
row,Sequence,PBM E-score
1,TACATCCA,-0.202
2,CATCCGGC,0.397
3,TGGCCGAA,0.251
4,CCCGACGA,0.34
5,CGTTCGGA,0.465
6,GTCGGAAC,0.454
7,GTCGGGTA,0.445
8,ATATCCCG,0.306
9,CGAAATGC,0.124
10,ATTTTCGA,-0.256
11,CCGAGTAG,0.391
12,CCTCCGAG,0.4
13,ATTTTCCC,0.0682
14,GAGCAGGC,-0.135
15,AACACCGG,0.248
16,GGGAAACA,0.175
17,AGTGATTG,-0.0135
18,GCACCATA,-0.021
19,AATCCGTA,0.12
20,AGTGCACC,0.0754
21,CAGCATCC,0.121
22,ATAGCAAT,-0.185
23,CTCGGGCC,0.343
24,CTCCGGAC,0.285
25,ACGGGAGA,0.12

row,Sequence,PBM E-score
1,ATATTCCG,0.393
2,AATTCCGG,0.358
3,ACGTCGGC,0.307
4,CGTGTTTA,-0.00808
5,ATTATGGG,-0.0331
6,GACCCGGA,0.323
7,CAACCCGA,0.33
8,CAACATCC,0.213
9,GCCGAGAA,0.406
10,CTCGTAGA,-0.246
11,ACTACCCG,0.401
12,ACGGCCAG,-0.124
13,GCGAACAA,-0.0836
14,TAAAACAA,-0.199
15,CGGATATA,0.452
16,CATTCGTA,-0.194
17,CCCGAAAC,0.339
18,TGACCCAA,-0.235
19,CTAACCGC,0.0169
20,AATCTCGA,-0.0861
21,TCGGCCGA,0.419
22,AGATCCGC,0.291
23,CACCGTCA,-0.13
24,ATACCGAG,0.377
25,CTTTCCGA,0.463

row,Sequence,PBM E-score
1,AGGATCGA,0.00545
2,ATCCTCTG,-0.208
3,ACCGAGTC,0.244
4,CAGAGCGG,-0.0262
5,ATTTTCGC,-0.0335
6,ATTACACA,-0.13
7,CGGGCCCA,0.11
8,AGGAAACA,-0.0661
9,GGCACACC,0.0691
10,GGGTCGGA,0.392
11,ACCTCGCC,-0.0213
12,GTCGGAGA,0.294
13,GTCGAGAA,-0.277
14,CTCTCGAC,-0.293
15,CAATCGGA,0.374
16,ATCGGCTC,0.279
17,GGATTCCA,0.13
18,TCTGGACA,-0.0785
19,AGCTCGGC,0.412
20,AATTCCGC,0.246
21,CACCGAGG,0.308
22,CCTACCCA,-0.208
23,GAAACGTC,0.0218
24,ATATCCGC,0.389
25,CGGAATTC,0.322

row,Sequence,PBM E-score
1,CCGCTCGA,0.11
2,CATTTAGA,-0.00372
3,CGAGATGC,0.0535
4,TCCGTTAA,0.259
5,GCGGAACA,0.335
6,GGCCCACC,0.0688
7,ACCAGGCG,-0.159
8,CCAGACTA,-0.229
9,ATGCGAAT,0.0493
10,ACGGGAAG,0.232
11,ATAGCGTC,-0.209
12,GGTCCCGA,0.39
13,GAATCCAC,-0.134
14,GATCCGCA,0.316
15,AATTTCCC,0.142
16,ACGAGCAA,-0.0941
17,GTCCGATA,0.22
18,GCGTCTGA,-0.15
19,CCTCCCGC,0.133
20,AACTCGCA,-0.278
21,TAACTTCA,-0.143
22,CGTACCGA,0.334
23,TACCGAAA,0.385

# Source: the supplement of paper PMC3334620
